Fam108B inh = blocks mouse Fam108B hydrolase in RBBP9 counter-screen. inhibition, % at 9.51 µM. hit rate 0.33% among 300,000. AID 1947. recombinant Fam108B, FP-Rh probe fluorescence polarization;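 active = inhibition above the screen mean inhibition plus 3 SD, computed separately per campaign, cut at about 18% in these data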;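 also: inhibitors lower polarization as less probe binds the enzyme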
PME-1 inh = PME-1 (human) inhibition | Q9Y570 | recombinant PME-1, FP-Rh probe fluorescence polarization | inhibition, % at 5.9 µM | hit rate 0.53% among 320,000 | AID 2130;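 active = inhibition above the campaign mean of all compounds plus 3 SD, cut at about 26% in these data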;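 also: competitive labeling of PME-1 active site by serine hydrolase directed probe; inhibitors block probe labeling so polarization falls and inhibition rises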
LYPLA1 inh = blocks human lysophospholipase 1, a PME1 counter-screen; inhibition, % at 5.9 µM; O75608; AID 2174; hit rate 0.16% among 320,000; recombinant LYPLA1, FP-Rh probe fluorescence polarization;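 active = inhibition above the mean of all tested compounds plus 3 SD, set per campaign, cut at about 14% in these data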;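 also: inhibitors block serine hydrolase probe labeling of LYPLA1 so polarization falls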
LYPLA2 inh = counter-screen for PME1 inhibitors: inhibitors of human LYPLA2; O95372; recombinant LYPLA2, FP-Rh probe fluorescence polarization; inhibition, % at 5.9 µM; hit rate 0.38% among 320,000; AID 2177;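 active = inhibition above the screen-wide mean plus 3 SD, limit set per campaign, cut at about 26% in these data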
GSTO1 counter = counter-screen for RBBP9 inhibitors: inhibitors of human GSTO1; recombinant GSTO1, activity-based probe fluorescence polarization; inhibition, % at 5.96 µM; hit rate 1.1% among 300,000; AID 1974;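 active = inhibition above the campaign mean inhibition plus 3 SD, cut at about 35% in these data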
PAD4 FP inh = blocks human protein arginine deiminase 4; Q9UM07; recombinant PAD4, RCA probe fluorescence polarization; inhibition, % at 6.36 µM; hit rate 0.41% among 330,000;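 active = percent inhibition above a cutoff equal to the mean of all tested compounds plus 3 SD, cut at about 15% in these data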
Fam108b inh conf = Fam108b (mouse) hydrolase inhibition, confirmation assay; shares compounds with Fam108B inh; recombinant Fam108b, FP-Rh probe fluorescence polarization; inhibition, % at 9.51 µM; hit rate 44% among 930;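 active = inhibition above a limit from the primary screen, the mean over all compounds plus 3 SD, cut at about 19% in these data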;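 also: inhibitors free the probe so polarization falls as inhibition rises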
Fam108b inh = mouse ABHD17B inhibition | recombinant Fam108b, gel-based ABPP, fluorophosphonate probe | inhibition, % at 20 µM | hit rate 44% among 260 | shares compounds with Fam108B inh; in the data active = inhibition above about 40%
Numbers stand for hits; . = inactive; / = not tested or not shown. Rows were chosen to be rich in hits. Some 1.7% of all compounds tested hit in one or more screens of this group.

SMILES	Fam108B inh	PME-1 inh	LYPLA1 inh	LYPLA2 inh	GSTO1 counter	PAD4 FP inh	Fam108b inh conf	others
Cc1nn2c(nc1=O)NNC2(C)C(C)(C)C (centres undefined)	.	.	.	.	.	.	/
O=C(Nc1cccc([N+](=O)[O-])c1)c1ccc2snnc2c1	.	.	.	.	.	.	/
CC(=O)CCCC(NS(=O)(=O)CCC(Cl)(Cl)Cl)c1ccccc1 (centres undefined)	.	.	.	.	.	.	/
O=C(COC(=O)c1ccccc1C(=O)OCC(=O)NCCc1c[nH]c2ccccc12)NCCc1c[nH]c2ccccc12	19	.	.	.	.	.	.
COCCn1cnnc1SCC(=O)Nc1sc2c(c1C#N)CCC2	/	.	.	.	/	.	/
O=C(NCCc1c[nH]c2ccccc12)OCCCCOC(=O)NCCc1c[nH]c2ccccc12	23	.	.	.	.	.	.
Cc1[nH]c2ccccc2c1/C=N/NC(=O)CCC(=O)Nc1ccccc1	.	.	.	.	.	.	/
Cc1ccn2cc(-c3cccc(NC(=O)C(C)C)c3)nc2c1	.	.	.	.	.	.	/
Cc1occc1-c1nnc(SCC(=O)c2ccc(F)cc2)o1	.	.	.	.	36.1	.	/
O=C(Cn1c(=O)cnc2ccccc21)N1CCN(S(=O)(=O)c2ccc(F)cc2)CC1	.	.	.	.	.	.	/
CCCCCn1c(CN2CCN(Cc3ccccc3)CC2)nc2c1c(=O)n(C)c(=O)n2C	.	.	.	.	.	.	/
CCC(C(=O)Nc1cc(C(=O)Nc2cc(C)ccn2)ccc1Cl)c1ccccc1 (centres undefined)	.	.	.	.	.	.	/
O=C(NCc1ccccc1)c1ccc2c(=O)[nH]c3c(C(=O)NCC4CCCO4)sc(=S)n3c2c1 (centres undefined)	33.6	.	.	.	.	.	19.5
O=S(=O)(Nc1ccc(-c2csc(-c3ccccc3)n2)cc1)c1ccccc1	.	.	.	.	.	.	/
COc1ccc(-c2csc(NC(=O)Nc3ccccc3)n2)cc1	44.6	48.0	.	.	.	.	.
Cc1ccc(-c2cc(-c3ccco3)c3c(N)c(C(=O)NN)oc3n2)cc1	30.0	.	.	.	.	.	.
O=C1[C@@H](Oc2ccccc2)[C@@H](c2ccncc2)N1c1ccncc1	/	/	/	/	/	.	/
Cc1cc(C)nc(SCc2ccc(C(=O)N/N=C/c3ccc(C(=O)O)cc3)cc2)n1	.	.	.	.	.	.	/
O=C(COC(=O)CCCOc1ccccc1)NNC(=O)c1ccc([N+](=O)[O-])cc1	.	.	.	.	.	.	/
CCN(CC)S(=O)(=O)c1cc(NC(=O)COC(=O)c2sc3ccccc3c2Cl)ccc1C	42.6	.	.	.	.	.	58.6	Fam108b inh=90.0
O=C(Nc1ccc([N+](=O)[O-])cc1)Nc1cnccn1	.	.	.	.	.	.	/
CC(C)(C)c1nc2scc(-c3ccc(Cl)cc3)c2c(=O)o1	20.8	.	.	.	.	.	19.4
CCOC(=O)c1ccc(N2CCN(c3ccc(F)cc3)CC2)c(NC(=O)Nc2cccc(OC)c2)c1	36	.	.	.	.	.	.
CC(C)c1[nH]nc2c1C(c1ccco1)C(C#N)=C(N)O2 (centres undefined)	.	.	.	.	.	.	/
COc1ccc2nc(C)cc(SCC(=O)N/N=C/c3cccc4ccccc34)c2c1	.	.	.	.	.	.	/
O=C(O)c1ccc(-n2cccc2/C=C2/NC(=O)N(c3ccccc3)C2=O)cc1	20	.	.	.	.	.	.
Cc1nn(-c2ccccc2)c(Cl)c1CN(C(=O)CCl)c1cccc2ccccc12	.	.	.	.	89.0	.	/
CS(=O)(=O)c1ccc(NS(=O)(=O)c2ccc(Cl)c(C(=O)NCc3ccco3)c2)cc1	/	.	.	.	/	.	/
O=C(Cc1ccc(Cl)cc1)Nc1ccc(S(=O)(=O)Nc2cnc3ccccc3n2)cc1	.	.	.	.	.	.	/
S=c1[nH]c(-c2ccccc2)cn1/N=C/c1cccc2ccccc12	.	28	.	.	.	.	/

Screening results: PubChem, The Scripps Research Institute Molecular Screening Center
